In PubChem BioAssay (NCATS) one finds Potency, activation and activity change, negative = inhibition data, which are given here for 21 molecules.

The target in experiment [1] is Rap guanine nucleotide exchange factor 3 (Homo sapiens) (UniProt O95398). Nature of the experiment: Confirmatory qHTS for antagonist of cAMP-regulated guanine nucleotide exchange factor 3 (EPAC1) (AID 1645880). Further: nearly all actives have a fitted effect of over 55% in size. Further: potency means the concentration at half of the fitted maximal effect. Put shortly: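 Released BODIPY-GDP fluoresces less than Rap1-bound BODIPY-GDP; the signal is followed at 480/540 nm at 5-min intervals over 30 min, after 5 min at room temperature. Reactions contain 100 nM EPAC1, 250 nM RAP1B-BODIPY-GDP and 50 uM GDP; results are normalized to ATA and DMSO.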
On the technique in general: Quantitative high-throughput screening tests each substance at several concentrations.

For experiment [2] the target is unchanged. Nature of the experiment: Confirmatory qHTS for agonist of cAMP-regulated guanine nucleotide exchange factor 3 (EPAC1) (AID 1645881). Further: nearly all actives have a fitted effect of over 75% in size. Further: potency means the concentration at half of the fitted maximal effect.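 On activation: EPAC1 catalysed release of BODIPY-GDP from Rap1B seen as fluorescence loss; 100% = effect of cAMP agonist control.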
Experiment [3] deals with Rap guanine nucleotide exchange factor 4 (Homo sapiens) (UniProt Q8WZA2). The experiment can be described thus: Confirmatory qHTS for agonist of cAMP-regulated guanine nucleotide exchange factor 4 (EPAC2) (AID 1645884).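 Further: nucleotide exchange releases bodipy-GDP from Rap1 and this lowers its fluorescence; nearly all actives have a fitted effect of over 65% in size.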 Further: potency means the concentration at half of the fitted maximal effect. On activation: on the % scale 0 is the no-effect control and ±100 the full control effect.
Experiment [4] has the same target. The experiment can be described thus: Confirmatory qHTS for antagonist of cAMP-regulated guanine nucleotide exchange factor 4 (EPAC2) (AID 1645885). Further: nearly all actives have a fitted effect of over 25% in size. Further: potency means the concentration at half of the fitted maximal effect. On activity change, negative = inhibition: on the % scale 0 is the no-effect control and ±100 the full control effect.
Experiment [5] deals with Rap guanine nucleotide exchange factor 3 (Homo sapiens) (UniProt O95398). The experiment can be described thus: Counterscreen qHTS for antagonist of cAMP-regulated guanine nucleotide exchange factor 3 (EPAC1) (AID 1645888). Further: % of control where 0% means no effect. Put shortly:
(§1)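 Rap1B-BODIPY-GDP 250 nM + GDP 50 uM; cpds 7-pt, final 9.74 nM–152 uM (activator mode) or from 7.32 nM upwards (inhibitor mode); RT; FI 480/540 nm at 5 and 30 min, then ± cAMP, reread.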
In general terms: The purpose of a counterscreen is to sort out artefacts and off-target activity.

Experiment [6] has the same target. Nature of the experiment: Counterscreen qHTS for agonist of cAMP-regulated guanine nucleotide exchange factor 3 (EPAC1) (AID 1645889). Further: nearly all actives have a fitted effect of over 40% in size. Further: potency means the concentration at half of the fitted maximal effect. On activation: % of control where 0% means no effect. The method in brief: as §1

Inconclusive results are not listed. A number with no mark means an inactive call. Calls of active or inactive are those of the source. The call rests on the fitted dose curve; in most records, active means well fitted curve in the direction sought with a large enough effect; inconclusive means small, poorly fitted or top-dose-only effect, or another doubt; inactive means no such curve, though single readings can be large; an effect the other way counts as inactive or inconclusive.

Chain of Rap guanine nucleotide exchange factor 3 (Homo sapiens) (O95398 whole entry, looked up): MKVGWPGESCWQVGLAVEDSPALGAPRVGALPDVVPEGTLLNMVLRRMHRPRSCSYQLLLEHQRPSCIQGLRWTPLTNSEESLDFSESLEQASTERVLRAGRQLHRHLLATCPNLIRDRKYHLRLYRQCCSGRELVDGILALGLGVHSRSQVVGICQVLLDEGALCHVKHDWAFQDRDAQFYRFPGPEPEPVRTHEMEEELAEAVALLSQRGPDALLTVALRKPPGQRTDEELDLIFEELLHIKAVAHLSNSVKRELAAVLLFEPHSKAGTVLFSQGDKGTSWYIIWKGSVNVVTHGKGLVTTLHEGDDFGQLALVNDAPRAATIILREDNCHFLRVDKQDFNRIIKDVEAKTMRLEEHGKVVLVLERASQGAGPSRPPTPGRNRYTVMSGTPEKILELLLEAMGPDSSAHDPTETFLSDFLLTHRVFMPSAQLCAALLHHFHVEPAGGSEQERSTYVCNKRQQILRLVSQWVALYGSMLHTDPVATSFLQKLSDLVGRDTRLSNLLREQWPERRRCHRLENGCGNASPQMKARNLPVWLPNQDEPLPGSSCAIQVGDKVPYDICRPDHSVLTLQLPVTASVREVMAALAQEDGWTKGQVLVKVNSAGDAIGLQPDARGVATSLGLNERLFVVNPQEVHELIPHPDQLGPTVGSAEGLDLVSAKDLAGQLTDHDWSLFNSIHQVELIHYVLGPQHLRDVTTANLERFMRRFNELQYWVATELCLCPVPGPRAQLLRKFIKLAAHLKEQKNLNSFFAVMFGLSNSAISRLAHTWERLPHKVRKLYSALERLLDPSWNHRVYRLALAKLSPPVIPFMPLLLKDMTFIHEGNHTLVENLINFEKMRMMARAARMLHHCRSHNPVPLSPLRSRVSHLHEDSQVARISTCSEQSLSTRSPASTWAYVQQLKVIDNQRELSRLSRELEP
Chain of Rap guanine nucleotide exchange factor 4 (Homo sapiens) (Q8WZA2 whole entry, looked up): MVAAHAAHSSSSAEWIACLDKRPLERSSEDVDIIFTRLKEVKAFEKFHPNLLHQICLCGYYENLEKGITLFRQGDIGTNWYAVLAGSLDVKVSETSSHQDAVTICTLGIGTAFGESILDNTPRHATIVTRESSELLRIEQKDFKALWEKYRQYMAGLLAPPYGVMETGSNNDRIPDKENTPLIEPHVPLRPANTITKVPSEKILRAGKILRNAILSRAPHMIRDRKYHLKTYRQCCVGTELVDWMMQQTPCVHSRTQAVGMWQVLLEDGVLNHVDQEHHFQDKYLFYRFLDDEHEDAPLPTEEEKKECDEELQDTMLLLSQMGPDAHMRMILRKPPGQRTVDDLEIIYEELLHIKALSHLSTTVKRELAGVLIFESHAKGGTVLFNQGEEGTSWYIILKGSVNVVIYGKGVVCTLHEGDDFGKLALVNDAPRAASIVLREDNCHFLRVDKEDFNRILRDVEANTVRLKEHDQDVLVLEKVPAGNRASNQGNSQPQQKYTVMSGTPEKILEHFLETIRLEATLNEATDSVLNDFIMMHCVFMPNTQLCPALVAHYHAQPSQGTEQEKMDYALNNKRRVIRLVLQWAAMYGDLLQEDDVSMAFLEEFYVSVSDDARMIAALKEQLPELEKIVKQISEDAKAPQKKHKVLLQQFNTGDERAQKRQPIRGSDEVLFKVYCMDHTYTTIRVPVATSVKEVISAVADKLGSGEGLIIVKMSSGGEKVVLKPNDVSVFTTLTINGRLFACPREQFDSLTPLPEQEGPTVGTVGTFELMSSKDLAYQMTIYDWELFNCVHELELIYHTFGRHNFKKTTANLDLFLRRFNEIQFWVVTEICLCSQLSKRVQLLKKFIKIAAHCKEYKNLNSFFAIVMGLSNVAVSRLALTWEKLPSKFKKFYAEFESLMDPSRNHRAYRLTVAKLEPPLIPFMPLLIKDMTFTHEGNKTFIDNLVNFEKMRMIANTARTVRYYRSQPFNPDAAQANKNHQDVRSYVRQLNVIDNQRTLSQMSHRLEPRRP

For the molecule `COc1ccccc1NC(=O)C(C)OC(=O)COc1cccc2c1OC(C)(C)C2` (stereo unspecified), the Potency result in experiment [1], in experiment [2] and in experiment [4] was “inactive” each time. The activation in experiment [3] is 2.07% [at 17.1 µM, percent relative to cAMP agonist control]; in experiment [6] it was 7.64% [at 30.8 µM]. Moreover, the activity change, negative = inhibition in experiment [5] was -14.5% [at 30.8 µM].

With `O=C(CCCc1ccccc1)NCc1cn2ccsc2n1`, the Potency entry in experiment [1], in experiment [2], in experiment [3], in experiment [4], in experiment [5] and in experiment [6] was “inactive” throughout.

Turning to `O=C(NC1CCN(Cc2ccccc2)CC1)c1cn(-c2ccccc2)nc1-c1cccnc1`, the Potency entry in experiment [1], in experiment [2], in experiment [3], in experiment [4], in experiment [5] and in experiment [6] was “inactive” each time.

Turning to `O=c1[nH]c(/C=C/c2cccc([N+](=O)[O-])c2)c([N+](=O)[O-])c(=O)[nH]1`, the Potency in experiment [1] was 16.9 µM (active). The Potency entry in experiment [2], in experiment [3], in experiment [4], in experiment [5] and in experiment [6] was “inactive” each time.

Turning to `CC(C)(C)c1cc(-c2csc(Nc3ccccc3)[n+]2Cc2ccc(C(=O)O)cc2)cc(C(C)(C)C)c1O`, the Potency in experiment [1] is 67.5 µM (active); in experiment [4] it was 84.9 µM (active). Besides, the Potency entry in experiment [2], in experiment [3], in experiment [5] and in experiment [6] was “inactive” each time.

Consider `CCCn1c(N)c(C(=O)CSc2n[nH]c(-c3ccc(C)cc3)n2)c(=O)[nH]c1=O`, for which the Potency entry in experiment [1], in experiment [2], in experiment [3], in experiment [4], in experiment [5] and in experiment [6] was “inactive” throughout.

Consider `c1ccc(OCCCn2ccnc2)cc1`, for which the Potency entry in experiment [1], in experiment [2], in experiment [3], in experiment [4], in experiment [5] and in experiment [6] was “inactive” in each case.

As to `Clc1c(Cl)c(Cl)c2n[nH]nc2c1Cl`, the Potency was 75.7 µM (active) in experiment [1] and 19 µM (active) in experiment [4]. Further, the Potency entry in experiment [2], in experiment [3], in experiment [5] and in experiment [6] was “inactive” each time.

As for `COCCn1c(SCC(=O)c2ccccc2)nc2cc(C(=O)NC3CCCC3)ccc2c1=O`, the Potency entry in experiment [1], in experiment [2], in experiment [3], in experiment [4], in experiment [5] and in experiment [6] was “inactive” each time.

Consider `N#Cc1cc(C(=O)c2cc(F)ccc2O)cn(-c2nccs2)c1=O`, for which the Potency result in experiment [1], in experiment [4] and in experiment [5] was “inactive” each time. Besides, the Potency in experiment [2] was 100 µM (active); in experiment [3] it was 112 µM (active); in experiment [6], 39.8 µM (active).

On to `O=C(N/N=C/c1cn(-c2ccccc2)nc1-c1cccnc1)c1ccccc1`, for which the Potency entry in experiment [1], in experiment [2] and in experiment [4] was “inactive” in each case. Further, the activation was 6.58% [at 17.1 µM, percent relative to cAMP agonist control] in experiment [3] and 18.8% [at 30.8 µM] in experiment [6]. In addition, the activity change, negative = inhibition in experiment [5] was -17.7% [at 30.8 µM].

Take `COc1ccccc1OCC(=O)Nc1cc(C(F)(F)F)ccc1-n1cncn1`: the Potency entry in experiment [1], in experiment [2] and in experiment [4] was “inactive” throughout. Also, the activation in experiment [3] is 2.73% [at 17.1 µM, percent relative to cAMP agonist control]; in experiment [6], 5.31% [at 30.8 µM]. Also, the activity change, negative = inhibition in experiment [5] was -12% [at 30.8 µM].

Consider `O=C(C[n+]1cc(Br)cc2ccccc21)c1ccc(F)cc1`, for which the Potency result in experiment [1], in experiment [2] and in experiment [4] was “inactive” each time. Also, the activation in experiment [3] is 1.58% [at 17.1 µM, percent relative to cAMP agonist control]; in experiment [6], 21% [at 30.8 µM]. The activity change, negative = inhibition in experiment [5] was 9.18% [at 30.8 µM].

For the molecule `CN1/C(=C\C=C2/SC(=S)NC2=O)C(C)(C)c2ccccc21`, the Potency entry in experiment [1] and in experiment [5] was “inactive” in each case. Also, the Potency is 79.4 µM (active) in experiment [2], 79.4 µM (active) in experiment [3], 7.57 µM (active) in experiment [4] and 70.8 µM (active) in experiment [6].

On to `CC1CC(C)CN(c2nc3c(c(=O)n(C)c(=O)n3C)n2CCSc2ncccn2)C1` (stereo unspecified), for which the Potency entry in experiment [1], in experiment [2] and in experiment [4] was “inactive” each time. In addition, the activation was 0.98% [at 17.1 µM, percent relative to cAMP agonist control] in experiment [3] and 6.66% [at 30.8 µM] in experiment [6]. The activity change, negative = inhibition in experiment [5] was 1.05% [at 30.8 µM].

Turning to `Cc1ccc(N(Cc2cccs2)C(=O)c2ccccc2[N+](=O)[O-])cc1`, the Potency result in experiment [1], in experiment [2], in experiment [3], in experiment [4], in experiment [5] and in experiment [6] was “inactive” in each case.

In the case of `Cc1nc2c(C(=O)NCCC(C)C)c[nH]n2c(=O)c1Cl`, the Potency entry in experiment [1], in experiment [2], in experiment [3], in experiment [5] and in experiment [6] was “inactive” throughout. Besides, the Potency in experiment [4] is 84.9 µM (active).

Turning to `Cc1nc(N)sc1C(=O)N1N=N1`, the Potency entry in experiment [1], in experiment [2], in experiment [3], in experiment [4], in experiment [5] and in experiment [6] was “inactive” throughout.

Regarding `CC(NCc1cccn1C)c1ccccc1` (stereo unspecified), the Potency result in experiment [1], in experiment [2], in experiment [3], in experiment [4], in experiment [5] and in experiment [6] was “inactive” throughout.

For `COc1ccc(C(CC(=O)N2CCOCC2)c2c(OC)cc(OC)c3c(-c4ccccc4)cc(=O)oc23)cc1` (stereo unspecified), the Potency in experiment [1] was 37.9 µM (active). Also, the Potency entry in experiment [2], in experiment [3], in experiment [4], in experiment [5] and in experiment [6] was “inactive” throughout.

With `COc1cccc(C(c2nnnn2-c2c(C)cccc2C)N2CCN(C/C=C/c3ccccc3)CC2)c1OC` (stereo unspecified), the Potency entry in experiment [1], in experiment [2], in experiment [3], in experiment [4], in experiment [5] and in experiment [6] was “inactive” each time.
